Inconclusive results are not listed. Unmarked numbers belong to inactive results. Active and inactive are the calls of the source. Calls come from the whole dose curve; as a rule, active = well fitted inhibition curve with a large enough effect; inconclusive = small, poorly fitted or top-dose-only effect; inactive = flat fitted curve, though single readings scatter. Peptide text beside a SMILES is read from it.
tested on: PC49; assay: qHTS profiling for inhibitors of Plasmodium falciparum proliferation (AID 504749); note: nearly all actives have a fitted effect of over 60% in size;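 for activity, negative = inhibition: 0% = DMSO vehicle and full inhibition = artemisinin control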; details: P. falciparum in erythrocytes, SYBR Green DNA, 72 h; series mostly up to 12.8 µM; activity, negative = inhibition: at the top concentration
Method in brief: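 Infected RBCs, 0.3% parasitemia/2.5% Hct final; cpd 72 h, 37 C, 5% CO2; lysis buffer with saponin/triton/SYBR Green I, o/n RT dark; FI 485/535; norm. to artemisinin (0.29 uM) and DMSO.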
Potency is the fitted concentration of half-maximal effect.

SMILES | activity, negative = inhibition | Potency
CN(C)CCCOC1C(C(O)CO)OC2OC(C)(C)O[C@@H]21 (some centres not stated) | 17.6% [at 28.7 µM] | 
CCC(C)C(=O)OC1CCC=C2C=CC(C)C(CCC3CC(O)CC(=O)O3)[C@@H]21 (some centres not stated) | 3.15% [at 28.7 µM] | 
CC(=O)OC1CCC2C3CCc4cc(O)ccc4C3CCC12C (configuration not stated) | 1.34% [at 28.7 µM] | 
CC[C@@]12CCCN3CCc4c(n(c5ccccc45)[C@](O)(C(=O)OC)C1)C32 (some centres not stated) | -2.61% [at 28.7 µM] | 
CN1CC(=O)N=C1N | -11.4% [at 28.7 µM] | 
OCC1OC([S-])[C@H](O)C(O)C1O.[Au+] (some centres not stated) | -4.15% [at 28.7 µM] | 
CC(C)C1CCC(C(=O)NC(Cc2ccccc2)C(=O)O)CC1 (configuration not stated) | 11.7% [at 28.7 µM] | 
CCC(CCC(C)C1CCC2C3CC=C4CC(O)CC[C@@]4(C)C3CC[C@@]12C)C(C)C (some centres not stated) | 15.4% [at 28.7 µM] | 
C[C@]12CCC(=O)C=C1CCC1C2C(=O)C[C@]2(C)C1CC[C@]2(O)C(=O)CO (some centres not stated) | 0.784% [at 28.7 µM] | 
OCC1O[C@H](OC2C(CO)O[C@@](O)(CO)C2O)C(O)C(O)C1O (some centres not stated) | 11.1% [at 28.7 µM] | 
CC1(C)OC2CO[C@]3(COS(N)(=O)=O)OC(C)(C)OC3C2O1 (some centres not stated) | 6.35% [at 28.7 µM] | 
CC1(C)OC2CC(=O)OC[C@@]23C1CC(=O)[C@]1(C)C3CC[C@@]2(C)C(c3ccoc3)OC(=O)C3O[C@@]321 (some centres not stated) | 7.83% [at 28.7 µM] | 
CCOC(=O)C1=CC(OC(CC)CC)C(NC(C)=O)C(N)C1 (configuration not stated) | 0.0482% [at 28.7 µM] | 
COC(=O)C(Cc1ccccc1)NC(=O)C(N)CC(=O)O (stereo not drawn) (H-Asp-Phe-OMe; configuration not given here) | 0.505% [at 28.7 µM] | 
C[C@]12C=CC(=O)C=C1CCC1C2C(O)C[C@]2(C)C1CC[C@]2(O)C(=O)CO (some centres not stated) | 4.68% [at 28.7 µM] | 
CC1(C)S[C@H]2C(NC(=O)[C@@H](N)c3ccc(O)cc3)C(=O)N2[C@@H]1C(=O)O (some centres not stated) | 2.26% [at 28.7 µM] | 

SMILES | activity, negative = inhibition | Potency
CC(C)=CCC[C@](C)(O)C1CC=C(C)CC1 (some centres not stated) | 2.32% [at 28.7 µM] | 
CO[C@]12C(COC(N)=O)C3=C(C(=O)C(C)=C(N)C3=O)N1CC1NC12 (some centres not stated) |  | 3.55 µM (active)
C[C@]1(c2ccccc2)OC(C(=O)O)=CC1=O | 2.31% [at 28.7 µM] | 
CC(=O)N[C@H](CC(C)C)C(=O)O | -2.29% [at 28.7 µM] | 
COc1ccc2cc(C(C)CO)ccc2c1 (configuration not stated) | 0.115% [at 28.7 µM] | 
COC1C=CO[C@@]2(C)Oc3c(C)c(O)c4c(O)c(c(C=NN5CCN(C)CC5)c(O)c4c3C2=O)NC(=O)/C(C)=C\C=CC(C)C(O)[C@@H](C)C(O)C(C)[C@H](OC(C)=O)C1C (some centres not stated) |  | 1.41 µM (active)
CC1CCC(C(C)C)C(=O)C1 (configuration not stated) | 10.3% [at 28.7 µM] | 
CNC1CC(N)[C@H](O)[C@@H](O[C@@H]2OC(CO)C3OC4(OC(C(N)CO)C(O)C(O)C4O)O[C@@H]3[C@H]2O)C1O (some centres not stated) | 6.77% [at 28.7 µM] | 
CCCC(=O)O[C@]1(C(=O)CO)CCC2[C@@H]3CCC4=CC(=O)CC[C@]4(C)C3C(O)C[C@]21C (some centres not stated) | 14.4% [at 28.7 µM] | 
CC(=O)[C@]1(O)CCC2C3C=C(Cl)C4=CC(=O)C5CC5[C@@]4(C)C3CC[C@]21C (some centres not stated) | 15.3% [at 28.7 µM] | 
CC(=O)N[C@@H]1C(O)OC(CO)C(O)C1O (some centres not stated) | 5.17% [at 28.7 µM] | 
C/C1=C2N=C(/C=C3N=C(/C(C)=C4\[N-]C(C)(C5N=C1C(C)(CCC(=O)NCC(C)OP(=O)([O-])O[C@H]1C(O)C(n6cnc7cc(C)c(C)cc76)O[C@@H]1CO)C5CC(N)=O)C(C)(CC(N)=O)C4CCC(N)=O)C(C)(CC(N)=O)C\3CCC(N)=O)C(C)(C)C/2CCC(N)=O.[CH2-]C1OC(n2cnc3c(N)ncnc32)C(O)C1O.[Co] (some centres not stated) | 12.9% [at 28.7 µM] | 
O=C1OC(CO)C(O)C(O)C1O (configuration not stated) | 1.58% [at 28.7 µM] | 
CNC1C(OC2C(O[C@@H]3C(O)C(O)[C@@H](N=C(N)N)C(O)C3N=C(N)N)OC(C)[C@@]2(O)CO)OC(CO)C(O)C1O (some centres not stated) | 12.2% [at 28.7 µM] | 
COc1cc(C2c3cc4c(cc3C(O[C@@H]3OC5COC(c6cccs6)OC5C(O)C3O)C3COC(=O)C23)OCO4)cc(OC)c1O (some centres not stated) |  | 4.47 µM (active)
Nc1nc2ncc(CNc3ccc(C(=O)NC(CCC(=O)O)C(=O)O)cc3)nc2c(=O)[nH]1 (configuration not stated) | 9.96% [at 28.7 µM] | 
